From the supplement of paper PMC3334620
Whole data set: some 33,000 sequences, median “E-score (-0.5 to 0.5)” near -0.021, cut for the highest 2% near 0.32. Shown is part of a subset that was picked to be rich in the highest values.

Target: T1, Zap1 (UniProt P47043)
T1 sequence: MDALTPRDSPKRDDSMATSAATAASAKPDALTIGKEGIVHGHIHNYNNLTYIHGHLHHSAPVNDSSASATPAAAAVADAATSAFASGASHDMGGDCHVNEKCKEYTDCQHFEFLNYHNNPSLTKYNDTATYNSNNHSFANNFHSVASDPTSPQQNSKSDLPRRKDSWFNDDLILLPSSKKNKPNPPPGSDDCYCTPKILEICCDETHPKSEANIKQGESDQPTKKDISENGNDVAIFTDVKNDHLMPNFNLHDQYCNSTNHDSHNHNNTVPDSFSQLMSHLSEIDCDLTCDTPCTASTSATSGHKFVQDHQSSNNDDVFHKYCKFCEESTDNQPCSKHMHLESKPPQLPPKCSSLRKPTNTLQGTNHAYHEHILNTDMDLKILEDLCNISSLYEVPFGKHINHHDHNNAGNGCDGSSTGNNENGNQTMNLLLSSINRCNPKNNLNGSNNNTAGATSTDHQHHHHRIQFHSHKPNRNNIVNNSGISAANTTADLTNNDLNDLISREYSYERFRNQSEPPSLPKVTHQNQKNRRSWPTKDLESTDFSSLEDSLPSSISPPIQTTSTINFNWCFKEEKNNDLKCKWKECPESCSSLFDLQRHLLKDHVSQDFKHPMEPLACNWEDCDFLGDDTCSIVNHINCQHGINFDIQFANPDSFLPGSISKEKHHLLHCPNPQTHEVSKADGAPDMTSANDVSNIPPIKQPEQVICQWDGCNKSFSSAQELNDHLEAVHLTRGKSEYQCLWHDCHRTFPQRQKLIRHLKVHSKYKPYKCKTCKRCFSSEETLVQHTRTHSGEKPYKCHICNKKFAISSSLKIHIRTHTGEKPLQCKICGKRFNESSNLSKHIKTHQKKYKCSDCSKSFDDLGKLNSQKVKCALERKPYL
Assay: PBM E-score (8-mer binding enrichment) (E-score (-0.5 to 0.5)); higher = stronger / more preferred TF binding
Details: protein concentration: 200 nM; construct: GST-full length
In short: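 Universal all-10-mer Agilent arrays, double-stranded by primer extension on fresh or once-stripped slides, were probed with about 100-200 nM GST-tagged yeast transcription factors made by PURExpress. Fluorescent anti-GST detected bound protein, and masliner normalised the scans. E-scores from the Universal PBM Analysis Suite were given to each ungapped eight-base word pooled with its reverse complement.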

Sequence	PBM E-score
CGTCGCGA	0.00596
ATATAACG	0.183
GGCCTCTA	0.0229
GCAGCCCC	-0.0536
ACCCTAGA	0.359
CGGGCCAC	0.125
CCTGTTGC	0.0211
TATTATGA	0.00643
ACCCATTG	0.166
CTTTGCGC	-0.0424
ACCGTAAT	0.0558
GCCAGAAC	-0.226
AGCGCATG	-0.227
CGTAACGA	-0.081
CACCCACA	0.168
CTATAACC	0.446
CGACAACC	0.339
CCCTGCCA	-0.00313
CAAGGGTA	0.398
TAGTTGCA	0.116
AACCTCGA	0.367
ACAGGGTG	0.199
TCGTTACA	-0.024
GCGCATGA	-0.185
AAGGTCAG	0.32

Sequence	PBM E-score
AATTCACC	0.0819
ATGAGGAC	-0.0846
ATGGTTCC	0.21
AGAGTAAC	0.108
GCCCTACC	0.0168
AAGGGTAA	0.393
ACAAAAAT	0.234
TAAACCGA	-0.0627
ACAGGTTG	0.147
GCCATATA	0.0242
AATCAGCA	-0.0933
AGAAGTCT	-0.257
AGTTACCA	0.263
GACCCTCA	0.189
AGCTTAAA	0.0882
CCGGTTAA	0.261
GACTAGAC	-0.101
CTGTGGAA	-0.0936
CCCTAACC	0.33
TAACCATA	0.44
GAAGGGAA	-0.194
ATGCCACC	-0.11
GACCCCAC	0.243
TCCCTAAA	-0.0128
CAACCTTA	0.286

Sequence	PBM E-score
CGGTAATA	0.219
AAATATAT	0.224
AACTGCGC	-0.0727
TACCTATA	0.337
GCAGTAAA	0.104
CTACCTGA	0.00976
GTGCCCTA	-0.314
TAGAGTCA	-0.166
CTGGGTCA	0.143
AGTAGCAG	-0.0921
CGGTGACG	0.0241
ACGATATC	0.0333
CGGGACAA	-0.0695
ATCCCTAG	0.0856
GAGTTCGA	0.0349
ACCTCTCT	0.0304
AACCTTGA	0.429
CTTGGCGC	0.0977
CATGCCAC	-0.227
CAAGGTTA	0.466
AACCCATA	0.391
ATTAACCG	0.331
GCTTAACC	0.327
ATGGTCAC	0.312
CTTCAGTA	0.0193

Sequence	PBM E-score
ACGGGGTC	0.218
ACTAACCA	0.282
AACCTCCA	0.0742
AAACCCAA	0.312
CGGGGTTC	0.168
ACGTAACC	0.411
AAAGGGTG	0.247
GACCTTTA	0.401
GAGGGTAC	0.374
CCACAACC	0.411
GGAGGTCA	0.136
CCGATCGG	0.13
ACCAGCGC	-0.0562
GGATCCCC	-0.152
CGATAACA	0.131
AACTAACT	0.00107
CACCCAAA	0.255
CGGAACCG	0.169
ATATCAGA	0.0906
GCGTTGAC	-0.0667
AATACCCT	0.379
AATTAACC	0.327
CAAGGTAG	0.303
AACCACCC	0.353
GCAGGCAA	-0.144

Sequence	PBM E-score
GATGGTAA	0.171
AAGGTATT	0.199
ATAACCCG	0.442
ATTTAACA	-0.0688
ACGCTTGA	0.0154
ACGACCCT	0.348
AACCTTCC	0.21
AAGGGTAG	0.375
ACGACCCG	0.0256
GGTGTAAC	0.262
GGAGACGA	-0.032
TCACAGCA	0.124
GATACTGC	-0.126
CTCGCTTA	-0.0929
CCTAACTA	0.135
ACCCCCGG	-0.0785
AGCCCCCT	-0.406
CGATCCAC	0.00013
CCAGGGTA	0.323
GCCCACCC	0.335
ACCCAAGA	0.152
AGGCTGTC	-0.202
CCCCCTAC	-0.32
ACGTTAAC	0.0746
TCAGTGGA	-0.041

Sequence	PBM E-score
AGGGTCCA	0.214
GAAGGTAC	0.178
AAACCACG	-0.0205
AAGTACCC	0.34
GCCTTGAA	0.0337
AAGGTAGA	0.106
GATTCCTA	0.0308
GTGATGTA	0.013
ATGACCTC	0.442
GCCCTCCA	-0.0877
CAGGGTTC	0.214
CTCGCGAC	0.0966
CTGAATGA	0.0581
ACCACAAA	0.35
ACCCGAAT	0.254
TCGCAACA	-0.0496
CATCGTTC	-0.015
ACCTTGAG	0.354
TTCTTCAA	0.0925
CGTACAGA	-0.231
CACCGGTA	0.188
GGTCATAC	0.313
ACAGAACC	0.0979
AACCCTAC	0.357
ATTAACCA	0.246

Sequence	PBM E-score
GGTCGCGA	0.32
GGTTACCA	0.468
GATAACCC	0.47
ACCCTAAG	0.457
ATAGTTGC	0.135
CATCAATA	0.0615
AAGATAGC	-0.144
TCCCTGCA	0.0185
ATGGTGAA	-0.0722
CGTTACCA	0.31
GTCCTTAA	0.268
CAAAACCA	0.311
AAAGGGGA	-0.127
AAGACTTA	-0.0811
GTCGTAAC	0.256
AACCATTA	0.365
ACCTTAAC	0.358
TATCCGGA	0.0937
ATACCTCC	-0.0021
GGAACCCA	0.171
CTTTAACA	0.123
GTAAATCA	0.207
